Assay results from PMC13083723 (Patterns, 2026).
In all, about 5,400 compounds went through this assay and about 190 (3.5%) showed an effect of 50% or more. The sample holds strong results, similar compounds and a random draw of the others, so the mix is not that of the screen. Positions of bridges follow the written chain, without caps; N, C: chain ends. Non-standard residues stand in square brackets, D forms with d. Residues, ends and D or L forms follow the SMILES beside them. ξ: configuration not given here. *: point of attachment. Heptanoyl(5-Me) = CCC(C)CCCC(=O)*; ξThr(3R) = C[C@@H](O)C(N)C(=O)O; Dab = NCC[C@H](N)C(=O)O

What follows are molecules tested on Vero-E6 (assay: primary screen, phospholipidosis by LipidTOX staining; higher = more effect of the substance). Conditions: 10 µM.
Summary of the method: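 Drug-induced phospholipidosis detected with HCS LipidTOX Red reagent in Vero-E6 cells. Compounds tested at 10 μM, with amiodarone (10 μM) as positive control and DMSO (0.1 v/v %) as vehicle.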
For `Cc1ccc(CC2(O)CCN(CCOc3ccc(O)cc3)CC2)cc1`, the result_ITMP was -3.85%. With `CN1CCC[C@@H]1CCO[C@](C)(c1ccccc1)c1ccc(Cl)cc1` the result_ITMP was 90.6%. `CCS(=O)(=O)N1CCN(c2ccc(Nc3ncc(C(N)=O)c(NC4CC4)n3)cc2)CC1` gave a result_ITMP of 1.28%. `CCOc1cc2ncc(C#N)c(Nc3ccc(F)c(Cl)c3)c2cc1NC(=O)/C=C/CN(C)C` gave a result_ITMP of 73.9%. `O=C(O)c1cc(Oc2ccc([N+](=O)[O-])cc2)cc(Oc2ccc([N+](=O)[O-])cc2)c1` gave a result_ITMP of -1.17%. `CC(C)[C@H]1c2ccc(F)cc2CC[C@@]1(CCN(C)CCCc1nc2ccccc2[nH]1)OC(=O)C1CC1` gave a result_ITMP of 68.1%. Work on `NC[C@@H]1O[C@H](O[C@H]2[C@@H](O)[C@H](O[C@@H]3[C@@H](O)[C@H](N)C[C@H](N)[C@H]3O[C@H]3O[C@H](CO)[C@@H](O)[C@H](O)[C@H]3N)O[C@@H]2CO)[C@H](N)[C@@H](O)[C@@H]1O` yielded a result_ITMP of -1.27%. `C[C@H](N)Cn1ccc2cc(F)c(Cl)cc21` was tested, and the result_ITMP was 50.7%. `NS(=O)(=O)NCCNc1nonc1/C(=N\c1ccc(F)c(Br)c1)NO` gave a result_ITMP of -3.83%. `CC(CC(C(N)=O)(c1ccccc1)c1ccccc1)N(C)C` (centres unmarked) showed a result_ITMP of -2.3%. For `COC1CCN(C(=O)c2cc(Cc3n[nH]c(=O)c4ccccc34)ccc2F)CC1`, the result_ITMP was 2.83%. `Cn1cc(C(=O)C(=O)N[C@H]2CN3CCC2CC3)c2ccccc21` was tested, and the result_ITMP was 4.71%. `CO[C@@H]1[C@H](OC(=O)NC(=O)CCl)CC[C@]2(CO2)[C@H]1[C@@]1(C)O[C@@H]1CC=C(C)C` gave a result_ITMP of 16.1%. For `C=CC(=O)Nc1cc2c(Nc3ccc(F)c(Cl)c3)ncnc2cc1OCCCN1CCOCC1`, the result_ITMP was 4.03%. `C[C@H]1Oc2cc(cnc2N)-c2c(nn(C)c2C#N)CN(C)C(=O)c2ccc(F)cc21` [R4A_0001637_001 / SPE_A23124853] was tested, and the result_ITMP was -7.18%. `CC(C)Cc1ccc(C(C)C(=O)O)cc1` (centres unmarked) [R4A_0001344_001 / SPE_A17655518] showed a result_ITMP of -3.6%. `O=C(CCCN1CCC2(CC1)C(=O)N(Cc1cccc(F)c1)CN2c1ccccc1)c1ccc(F)cc1` was tested, and the result_ITMP was 89%. `COc1cc(CN(CCN)C(=O)c2cccs2)ccc1OCc1ccccc1` gave a result_ITMP of 85.4%. With `Nc1ncnc2[nH]cnc12` the result_ITMP was -2.75%. Molecule `CC(=O)CC(=O)[O-]` has a result_ITMP of 1.77%. `NC(=O)C1=CN([C@@H]2O[C@H](COP(=O)([O-])OP(=O)([O-])OC[C@H]3O[C@@H](n4cnc5c(N)ncnc54)[C@H](O)[C@@H]3O)[C@@H](O)[C@H]2O)C=CC1` showed a result_ITMP of -10.8%. `O=S(=O)([O-])CC(S)CS` (centres unmarked) was tested, and the result_ITMP was -3.17%. In the case of `CO/N=C(\C(=O)N[C@@H]1C(=O)N2C(C(=O)[O-])=C(COC(C)=O)CS[C@H]12)c1csc(N)n1`, the result_ITMP is reported as -7.3%. Work on `CN1C2CC[C@@H]1C[C@@H](OC(=O)[C@H](CO)c1ccccc1)C2` yielded a result_ITMP of -4.79%. In the case of `Nc1c(CC(=O)[O-])cccc1C(=O)c1ccccc1`, the result_ITMP is reported as -2.23%. `COc1ccccc1N1CCN(CCCCNC(=O)c2ccc(-c3ccc(C(C)=O)cc3)cc2)CC1` was tested, and the result_ITMP was 6.35%. Work on `Cc1cc(Nc2ncc(Cl)c(Nc3ccccc3S(=O)(=O)C(C)C)n2)c(OC(C)C)cc1C1CCNCC1` yielded a result_ITMP of 50.9%. In the case of `N=C(N)NCCC[C@@H](NC(=O)[C@@H]1CCCN1C(=O)[C@@H]1CSSC[C@H](N)C(=O)N[C@@H](Cc2ccc(O)cc2)C(=O)N[C@@H](Cc2ccccc2)C(=O)N[C@@H](CCC(N)=O)C(=O)N[C@@H](CC(N)=O)C(=O)N1)C(=O)NCC(N)=O`, the result_ITMP is reported as -1.55%. `Oc1ccc(OCc2ccccc2)cc1` was tested, and the result_ITMP was -11.6%. For `Cn1nnnc1SCC1=C(C(=O)[O-])N2C(=O)[C@@H](NC(=O)[C@H](O)c3ccccc3)[C@H]2SC1`, the result_ITMP was -1.4%. In the case of `CC1(C)[C@@H]2CC[C@@]1(C)C(=O)C2` [R4A_0000828_001 / SPE_K10034334], the result_ITMP is reported as -2.3%. Molecule `CN(c1nccc(=O)[nH]1)C1CCN(c2nc3ccccc3n2Cc2ccc(F)cc2)CC1` has a result_ITMP of 0.52%. `COc1ccc2c(c1)CN(C)CC2c1ccc(Cl)c(Cl)c1` (centres unmarked) was tested, and the result_ITMP was 12.7%. `CCOc1ccc(-c2nc(-c3cccc4c3CCC4NCCO)no2)cc1OCC` (centres unmarked) was tested, and the result_ITMP was 108%. For `CC(N)Cc1cccc(O)c1` (centres unmarked), the result_ITMP was -6.46%. `CCCCN(CCCC)CCC(O)c1cc2c(Cl)cc(Cl)cc2c2cc(C(F)(F)F)ccc12` (centres unmarked) showed a result_ITMP of 68.8%. `C[C@H](CCC(=O)NCCS(=O)(=O)O)[C@H]1CC[C@H]2[C@@H]3[C@H](O)C[C@@H]4C[C@H](O)CC[C@]4(C)[C@H]3C[C@H](O)[C@]12C` gave a result_ITMP of -2.23%. For `O=C([O-])[C@@H](O)[C@@H](O)[C@H](O)[C@@H](O)C(=O)[O-]`, the result_ITMP was -1.82%. In the case of `OCCNCCCOc1cccc(Cl)c1Cl`, the result_ITMP is reported as 55.4%. Work on `CC(COc1ccccc1Cc1ccccc1)N1CCCCC1` (centres unmarked) yielded a result_ITMP of 72%. For `Cc1cccc(C)c1-n1c(=O)c2cnc(Nc3ccc(N4CCN(C)CC4)cc3)nc2n2c3ccccc3nc12`, the result_ITMP was 81.7%. `C=CC(=O)N1CCCC(n2nc(-c3ccc(Oc4ccccc4)cc3)c3c(N)ncnc32)C1` (centres unmarked) gave a result_ITMP of -4.8%. With `CS(=O)(=O)CCNCc1nc(-c2ccc3ncnc(Nc4ccc(OCc5cccc(F)c5)c(Cl)c4)c3c2)cs1` the result_ITMP was 2.46%. `C[C@]12CCC(=O)C=C1CC[C@@H]1[C@@H]2CC[C@@]2(C)[C@H]1CC[C@]2(C)O` showed a result_ITMP of 0.46%. In the case of `C[N@+]12CCCC[C@@H]1CCC(=C(c1cccs1)c1cccs1)C2` (racemic), the result_ITMP is reported as -3.77%. `O=C1NC(c2ccccc2)(c2ccccc2)C(=O)N1COP(=O)([O-])[O-]` showed a result_ITMP of -0.37%. `C[C@@H]1CN(Cc2ccc(F)cc2)[C@@H](C)CN1C(=O)c1cc2c(C(=O)C(=O)N(C)C)cn(C)c2cc1Cl` gave a result_ITMP of -5.07%. In the case of `CC[C@@H]1C(=O)N(C)c2cnc(Nc3ccc(C(=O)NC4CCN(C)CC4)cc3OC)nc2N1C1CCCC1`, the result_ITMP is reported as 66.8%. `O=C([O-])C(=O)[O-].[NH-][C@@H]1CCCC[C@H]1[NH-].[Pt+4]` gave a result_ITMP of 22.9%. Work on `CN(C)CCCN1c2ccccc2Sc2ccccc21` yielded a result_ITMP of 37.7%. In the case of `C[C@@H]1NC(=O)[C@@H]2CCCN2C(=O)[C@H](CC(N)=O)NC(=O)[C@@H]2CSSC[C@H](N)C(=O)N[C@H]3CSSC[C@H](NC1=O)C(=O)NC([C@@H](C)O)C(=O)NCC(=O)N[C@H](C(=O)N[C@@H](Cc1ccc(O)cc1)C(=O)O)CSSC[C@H](NC(=O)[C@H](Cc1ccc(O)cc1)NC(=O)[C@H](CCC(=O)O)NC3=O)C(=O)N2` (stereo partly drawn) (H-CCEYCCNPAC[ξThr(3R)]GCY-OH; disulfide 1-6, 2-10, 5-13), the result_ITMP is reported as -6.32%. With `CN1[C@@H]2CC[C@H]1C[C@@H](OC(c1ccccc1)c1ccccc1)C2` the result_ITMP was 35.6%. With `c1ccc2c(CCNc3ccc(Nc4ccncc4)cc3)c[nH]c2c1` the result_ITMP was 74%. For `CC[C@H]1[C@@H](O)[C@@H]2[C@H](CC[C@]3(C)[C@@H]([C@H](C)CCOS(=O)(=O)[O-])CC[C@@H]23)[C@@]2(C)CC[C@@H](O)C[C@@H]12`, the result_ITMP was -1.93%. `CNCCCN1c2ccccc2CCc2ccccc21` gave a result_ITMP of 36.6%. `CN(C)CCOc1ccc(/C(=C(/CCCl)c2ccccc2)c2ccccc2)cc1` gave a result_ITMP of 20.4%. For `C/C=C(\C(=C\C)c1ccc(O)cc1)c1ccc(O)cc1`, the result_ITMP was 0.7%. `CC1(C)S[C@@H]2[C@H](NC(=O)[C@H](NC(=O)N3CCN(S(C)(=O)=O)C3=O)c3ccccc3)C(=O)N2[C@H]1C(=O)[O-]` showed a result_ITMP of -2.91%. For `CCC(C)CCCC(=O)N[C@@H](CCN)C(=O)N[C@H](C(=O)N[C@@H](CCN)C(=O)N[C@H]1CCNC(=O)[C@H]([C@@H](C)O)NC(=O)[C@H](CCN)NC(=O)[C@H](CCN)NC(=O)[C@H](CC(C)C)NC(=O)[C@@H](CC(C)C)NC(=O)[C@H](CCN)NC1=O)[C@@H](C)O` (stereo partly drawn) [R4A_0005175_001 / SPE_A36456202] ({Heptanoyl(5-Me)}-[Dab]T[Dab][Dab][Dab][dL]L[Dab][Dab]T; lactam 4-C), the result_ITMP was -0.45%. With `Nc1ncnc2c1nc(Br)n2[C@@H]1O[C@@H]2COP(=O)([O-])O[C@H]2[C@H]1O` the result_ITMP was 15.8%. `CC(=O)c1ccc2c(c1)C(=O)C1(CC1)O2` showed a result_ITMP of 0.63%. In the case of `C[C@H]1[C@H](C)CC[C@]2(C(=O)O)CC[C@]3(C)C(=CC[C@@H]4[C@@]5(C)CC[C@H](O)C(C)(C)[C@@H]5CC[C@]43C)[C@H]12`, the result_ITMP is reported as -0.84%. `COc1ccccc1N1CCN(CCCCN2C(=O)CCC2=O)CC1` showed a result_ITMP of 6.62%. `COc1cccc(C(=O)CCN[C@@H](C)[C@H](O)c2ccccc2)c1` showed a result_ITMP of 1.52%. In the case of `NC(Cc1c[nH]c2ccc(O)cc12)C(=O)O` (centres unmarked), the result_ITMP is reported as -1.81%. For `Cc1cc(-c2ccc(/N=N/c3ccc4c(S(=O)(=O)[O-])cc(S(=O)(=O)[O-])c(N)c4c3O)c(C)c2)ccc1/N=N/c1ccc2c(S(=O)(=O)[O-])cc(S(=O)(=O)[O-])c(N)c2c1O`, the result_ITMP was 10.1%. `C[C@@H]1CCO[C@H]2Cn3cc(C(=O)NCc4ccc(F)cc4F)c(=O)c(O)c3C(=O)N12` was tested, and the result_ITMP was -4.23%. For `COC(=O)C1=C(C)NC(C)=C(C(=O)NCCCN2CCC(c3ccccc3)(c3ccccc3)CC2)C1c1ccc([N+](=O)[O-])cc1` (centres unmarked), the result_ITMP was 60.6%.
